# Experimental data published in PMC7862700, “An all-to-all approach to the identification of sequence-specific readers for epigenetic DNA modifications on cytosine”.
# Experiments:
# Experiment in all cases: DAPPL (digital affinity profiling via proximity ligation, sequencing); 10 mM Tris-HCl pH 7.5, 50 mM NaCl, 1 mM DTT, 4% glycerol, room temperature, 30 min; GST-TFs on glutathione beads, 16-mer random dsDNA library, 0.1% formaldehyde crosslink after washing; high values mean tight binding
# Settings in all cases: protein: recombinant; tags: N-terminal GST; dsDNA, one strand shown
# FLI1 = target: T1, FLI1 (Homo sapiens, UniProt Q01543 1-452)
# T1 sequence: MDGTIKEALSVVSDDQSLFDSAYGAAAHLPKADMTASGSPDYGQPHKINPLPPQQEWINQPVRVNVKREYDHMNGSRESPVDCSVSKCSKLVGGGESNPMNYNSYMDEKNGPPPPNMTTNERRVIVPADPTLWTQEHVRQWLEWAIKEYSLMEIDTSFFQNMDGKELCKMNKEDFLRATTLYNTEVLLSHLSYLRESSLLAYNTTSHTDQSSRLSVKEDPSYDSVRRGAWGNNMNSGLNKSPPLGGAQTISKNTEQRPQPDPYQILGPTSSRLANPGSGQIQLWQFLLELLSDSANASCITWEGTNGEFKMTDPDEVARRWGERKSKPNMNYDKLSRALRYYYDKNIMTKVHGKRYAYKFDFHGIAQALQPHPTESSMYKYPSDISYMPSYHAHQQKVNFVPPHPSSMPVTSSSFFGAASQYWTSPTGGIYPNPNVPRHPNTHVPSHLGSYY
# How it was run: (§1)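 Human transcription factors carrying a GST fusion were produced in yeast, bound to glutathione beads, tagged with DNA barcodes and pooled together with a tag-only sample. Each pool was held with 200 nmole of a random double-stranded 16-mer DNA library in Tris/NaCl/DTT/glycerol buffer for 30 min at room temperature, then washed, crosslinked in 0.1% formaldehyde, proximity-ligated with BsaI/T4 ligase (1 h, 37 °C), PCR-amplified and sequenced on an Illumina NextSeq500. Binding signal is the read frequency of each hexamer for a given factor divided by its frequency in the tag-only sample.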
# ELF1 = ELF1 (Homo sapiens, UniProt P32519 1-619)
# How it was run: as §1
# SPI1 = SPI1 (Homo sapiens, UniProt P17947 1-270)
# How it was run: as §1
# SPIB = SPIB (Homo sapiens, UniProt Q01892 1-262)
# How it was run: as §1
# SPIC = target: T2, SPIC (Homo sapiens, UniProt Q8N5J4 1-248)
# T2 sequence: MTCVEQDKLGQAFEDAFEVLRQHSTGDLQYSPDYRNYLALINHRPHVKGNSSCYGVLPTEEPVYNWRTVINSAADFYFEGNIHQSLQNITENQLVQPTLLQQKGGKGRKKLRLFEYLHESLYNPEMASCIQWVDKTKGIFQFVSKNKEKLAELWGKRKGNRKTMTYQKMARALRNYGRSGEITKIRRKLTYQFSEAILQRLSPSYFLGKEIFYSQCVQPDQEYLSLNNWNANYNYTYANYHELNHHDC
# How it was run: as §1
# ELK4 = target: T3, ELK4 (Homo sapiens, UniProt P28324-2 1-405)
# T3 sequence: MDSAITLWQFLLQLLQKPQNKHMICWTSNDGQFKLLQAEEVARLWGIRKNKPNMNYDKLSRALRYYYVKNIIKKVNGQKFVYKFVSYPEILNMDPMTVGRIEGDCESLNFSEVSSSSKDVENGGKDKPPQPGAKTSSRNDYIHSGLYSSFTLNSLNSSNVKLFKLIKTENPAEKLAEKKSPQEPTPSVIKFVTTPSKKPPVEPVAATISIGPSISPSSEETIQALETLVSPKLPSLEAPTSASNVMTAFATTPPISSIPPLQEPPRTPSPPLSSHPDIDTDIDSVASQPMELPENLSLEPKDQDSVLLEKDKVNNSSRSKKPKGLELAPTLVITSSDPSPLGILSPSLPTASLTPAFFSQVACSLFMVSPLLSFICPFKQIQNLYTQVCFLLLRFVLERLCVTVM
# How it was run: as §1
# ETV2 = target: T4, ETV2 (Homo sapiens, UniProt O00321 1-342)
# T4 sequence: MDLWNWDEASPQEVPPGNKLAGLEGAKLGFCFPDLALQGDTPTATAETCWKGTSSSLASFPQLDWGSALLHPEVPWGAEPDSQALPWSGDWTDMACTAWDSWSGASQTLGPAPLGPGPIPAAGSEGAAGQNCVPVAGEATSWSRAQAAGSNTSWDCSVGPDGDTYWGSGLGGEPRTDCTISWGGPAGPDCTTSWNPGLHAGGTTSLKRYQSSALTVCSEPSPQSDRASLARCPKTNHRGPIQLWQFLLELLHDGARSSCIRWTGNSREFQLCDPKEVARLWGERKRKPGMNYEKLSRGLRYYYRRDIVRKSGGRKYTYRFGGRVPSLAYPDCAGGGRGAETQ
# How it was run: as §1
# ELF3 = target: T5, ELF3 (Homo sapiens, UniProt P78545 1-371)
# T5 sequence: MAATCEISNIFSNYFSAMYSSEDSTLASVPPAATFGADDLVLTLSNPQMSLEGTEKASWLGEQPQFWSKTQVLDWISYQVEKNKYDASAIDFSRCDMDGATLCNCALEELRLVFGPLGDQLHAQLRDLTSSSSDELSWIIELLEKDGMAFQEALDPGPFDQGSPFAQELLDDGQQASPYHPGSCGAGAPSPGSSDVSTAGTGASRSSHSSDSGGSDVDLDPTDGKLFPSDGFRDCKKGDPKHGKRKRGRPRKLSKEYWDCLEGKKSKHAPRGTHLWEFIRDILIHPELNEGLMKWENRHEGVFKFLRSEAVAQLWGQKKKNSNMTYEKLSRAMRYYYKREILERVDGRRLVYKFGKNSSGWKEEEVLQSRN
# How it was run: as §1
# ETV1 = ETV1 (Homo sapiens, UniProt P50549 1-477)
# How it was run: as §1
# Chain of ELF1 (P32519 whole entry): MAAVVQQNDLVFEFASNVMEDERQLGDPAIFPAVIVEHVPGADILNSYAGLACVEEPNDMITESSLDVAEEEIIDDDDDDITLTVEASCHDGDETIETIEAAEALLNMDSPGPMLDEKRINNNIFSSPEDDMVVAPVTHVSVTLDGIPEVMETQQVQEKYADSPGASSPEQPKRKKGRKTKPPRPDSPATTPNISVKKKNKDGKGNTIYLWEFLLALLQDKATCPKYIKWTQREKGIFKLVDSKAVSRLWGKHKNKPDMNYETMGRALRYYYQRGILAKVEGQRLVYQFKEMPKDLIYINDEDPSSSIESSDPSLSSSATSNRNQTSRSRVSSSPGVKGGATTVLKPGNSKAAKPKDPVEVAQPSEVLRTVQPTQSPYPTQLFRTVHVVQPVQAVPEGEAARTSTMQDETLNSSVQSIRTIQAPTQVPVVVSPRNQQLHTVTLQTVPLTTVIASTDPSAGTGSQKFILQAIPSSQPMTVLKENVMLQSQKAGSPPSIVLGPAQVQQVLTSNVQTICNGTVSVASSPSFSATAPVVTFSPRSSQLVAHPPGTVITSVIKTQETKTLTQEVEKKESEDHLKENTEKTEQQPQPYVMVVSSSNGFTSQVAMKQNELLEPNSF
# Chain of ETV1 (P50549 whole entry): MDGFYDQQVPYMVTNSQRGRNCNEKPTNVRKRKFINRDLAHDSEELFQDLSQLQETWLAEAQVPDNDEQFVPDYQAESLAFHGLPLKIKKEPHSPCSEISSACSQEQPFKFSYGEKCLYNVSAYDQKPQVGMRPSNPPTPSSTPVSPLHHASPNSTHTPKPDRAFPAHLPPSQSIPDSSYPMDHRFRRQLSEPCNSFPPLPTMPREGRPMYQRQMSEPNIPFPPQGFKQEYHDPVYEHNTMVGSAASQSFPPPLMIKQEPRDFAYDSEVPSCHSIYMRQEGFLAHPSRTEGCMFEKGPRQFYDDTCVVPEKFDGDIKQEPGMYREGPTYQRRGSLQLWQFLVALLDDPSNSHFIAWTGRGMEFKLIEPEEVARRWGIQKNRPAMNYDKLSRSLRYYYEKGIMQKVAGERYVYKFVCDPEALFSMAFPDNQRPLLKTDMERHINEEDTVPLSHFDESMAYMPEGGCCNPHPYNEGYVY
# Chain of SPIB (Q01892 whole entry): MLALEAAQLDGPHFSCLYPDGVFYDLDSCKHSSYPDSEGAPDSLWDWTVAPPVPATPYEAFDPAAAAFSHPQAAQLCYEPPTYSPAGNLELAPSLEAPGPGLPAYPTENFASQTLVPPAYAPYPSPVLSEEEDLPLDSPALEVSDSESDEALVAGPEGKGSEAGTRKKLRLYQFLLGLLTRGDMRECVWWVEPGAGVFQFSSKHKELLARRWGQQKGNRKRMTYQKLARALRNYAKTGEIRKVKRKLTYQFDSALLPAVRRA
sequence,measurement,setting,value
ACTGTC,binding signal,FLI1,"1.02 fold enrichment (6-mer frequency, TF over GST control)"
same,binding signal,ELF1,"1.01 fold enrichment (6-mer frequency, TF over GST control)"
same,binding signal,SPI1,"1 fold enrichment (6-mer frequency, TF over GST control)"
same,binding signal,SPIB,"1.05 fold enrichment (6-mer frequency, TF over GST control)"
same,binding signal,SPIC,"1.09 fold enrichment (6-mer frequency, TF over GST control)"
same,binding signal,ELK4,"1 fold enrichment (6-mer frequency, TF over GST control)"
same,binding signal,ETV2,"1.1 fold enrichment (6-mer frequency, TF over GST control)"
same,binding signal,ELF3,"1.01 fold enrichment (6-mer frequency, TF over GST control)"
same,binding signal,ETV1,"1 fold enrichment (6-mer frequency, TF over GST control)"
